# Experimental data: PubChem BioAssay AID1362 (SRMLSC, 2008)
# The whole screen tested about 190,000 compounds, of which about 4,000 (2.1%) were called active. Rule as the data show it: active = inhibition above about 58%; inactive = the rest, inconclusive results apart; tested in S. cerevisiae. The full list was thinned out, with actives kept by preference.
# Assay: growth inhibition of WT strain, primary screen, mitochondrial fusion inhibitor project, WT and mutant strains, chemical genetic (AID 1362)
# Conditions: mitochondrial fusion phenotypic screen, at 10 µM
# [1] = WT strain, growth inhibition, stronger effect = higher value
SMILES,inhibition [1],inhibition (mutant strain inhibition) [%]
COc1ccc(Br)cc1/C=N/NC(=O)c1cccc(S(=O)(=O)N2CCOCC2)c1,1.71% (inactive),-16.2
COc1ccc(-c2nn(-c3ccccc3)cc2C(=O)Nc2nccs2)cc1OC,26.6% (inactive),-2.08
Cc1noc(C)c1CSCC(=O)Nc1nc2ccc(Oc3ccccc3)cc2s1,71.3% (active),34.8
C=CCNC(=S)NNC(=O)c1ccc(Br)o1,-3.81% (inactive),3.41
CCOC(=O)N1CCN(C(=S)Nc2ccc(C)cc2C)CC1,7.78% (inactive),3.64
Cc1ccc(NC(=O)CN2CCC(C(N)=O)CC2)cc1[N+](=O)[O-],-8.61% (inactive),-3.52
O=C(Nc1ccc(NC(=O)c2ccco2)c(Cl)c1)c1cccc([N+](=O)[O-])c1,2.21% (inactive),16.7
S=C(NCc1ccc(Cl)cc1)NC1CCCCC1,68% (active),50.3
CSc1ccc(C(=O)C2CCCN(C(=O)c3ccc(C)nc3)C2)cc1 (configuration not stated),0.28% (inactive),-10.8
CCc1nnc(NS(=O)(=O)c2ccc(N=Cc3c(C)[nH]n(-c4ccc(C)cc4)c3=O)cc2)s1,40.8% (inactive),28.3
Cn1nnnc1-c1cc(Cl)cc(Cl)c1,0.51% (inactive),21.3
COc1cccc(N(Cc2nnc3n2CCCCC3)C(=O)Nc2ccccc2F)c1,9.35% (inactive),6.31
O=C(Nc1ccccc1Cl)/C(Cl)=C(\Cl)S(=O)c1ccccc1 (configuration not stated),95.8% (active),92.8
COC(=O)c1sc(NC(=O)c2csc3c2CCCC3)nc1C,16.5% (inactive),0.86
O=C(COc1ccc(Cl)cc1)N1CCN(c2cccc(C(F)(F)F)c2)CC1,59.2% (active),27.3
O=C(Nc1ccc2nc3n(c(=O)c2c1)CCCCC3)c1ccccc1Cl,-2.99% (inactive),-3.04
CN1C(=O)C(CC(=O)Nc2ccccc2)S/C1=N/c1nccs1 (configuration not stated),-7.94% (inactive),3.24
COc1ccc(F)cc1C(=O)C1CCCN(C(=O)CCc2ccccn2)C1 (configuration not stated),15.2% (inactive),-2.96
Cc1cc(NS(=O)(=O)c2ccc(NC(=O)c3cccc(OC(F)F)c3)cc2)nc(C)n1,-7.81% (inactive),6.49
O=C(NC1(C(F)(F)F)NC(=O)N(C2CCCCC2)C1=O)c1ccco1 (configuration not stated),-16.6% (inactive),-15.1
COc1ccc(CN2CCCC(C(=O)c3ccc(Cl)cc3)C2)cc1Cn1cncn1 (configuration not stated),-19.6% (inactive),-4.89
O=C(/C=C/c1ccccc1)c1ccccc1O,12.3% (inactive),8.14

SMILES,inhibition [1],inhibition (mutant strain inhibition) [%]
CCn1c(SCC(=O)c2ccc3ccccc3c2)nnc1-c1cccs1,16.5% (inactive),-6.78
O=C(N/N=C/c1ccc([N+](=O)[O-])cc1)c1c[nH]c2ccccc12,-8.33% (inactive),14.7
CC(C)C(=O)Nc1oc(-c2ccccc2)cc1C#N,8.16% (inactive),-3.13
O=C(C1CC1)N1CCN=C1SCc1ccc(Cl)cc1,22.2% (inactive),20.3
CCOC(=O)Cc1csc(NC(=O)CSc2ccc(Br)cc2)n1,31.2% (inactive),25.6
Cc1cc(C)nc(Nc2cc([N+](=O)[O-])ccc2C)n1,-4.85% (inactive),9.39
COc1ccc(Cl)cc1N(CC(=O)N1CCCCC1)S(C)(=O)=O,11.8% (inactive),0.08
CC(=O)c1cnc(-c2ccccc2)s1,3.8% (inactive),-4.54
COc1ccc(C(=O)NCC(=O)N/N=C/c2ccc([N+](=O)[O-])s2)cc1OC,-4.24% (inactive),-9.98
Cc1ccc(OCc2n[nH]c(=S)n2-c2ccccc2)cc1,11.4% (inactive),20.6
CN(C)CCCNC(=S)NCc1ccc(Cl)cc1,-0.46% (inactive),2.88
Cc1noc(C)c1COc1ccc2ccc(=O)oc2c1,7.56% (inactive),-14.3
CC(C)(C)Cc1nnc(NC(=O)c2cc(-c3ccccc3)nc3ccccc23)s1,34.7% (inactive),9.7
CCC(=O)c1ccc(OCC(O)Cn2nc(C)c(C(C)=O)c2C)cc1 (configuration not stated),-6.24% (inactive),-0.7
CC(C)(C)NC(=O)C(=O)NN=C1CCCCCCC1,-0.12% (inactive),9.74
CC(C)(C)NC(=O)c1ccc(Cn2cc(C(F)(F)F)ccc2=O)cc1,3.12% (inactive),11.4
CSCc1cc(N(C)C)nc(SCc2ccc(Cl)cc2Cl)n1,59.7% (active),52.5
Cc1ccc(C2=Nc3c(ccc4ccccc34)C(c3ccncc3)=NN2)cc1,67.9% (active),45.6
COc1ccc(Br)cc1CN(C)CC(=O)Nc1cc(Cl)cc(Cl)c1,64.1% (active),-2.55
O=C(COc1ccc(Cl)cc1[N+](=O)[O-])N1CCCCC1,1.62% (inactive),-14.6
Cc1csc(Nc2ccc(Cl)cc2)[n+]1-c1ccc(Cl)cc1,78.4% (active),70
CCN(CC)CCN(C(=O)c1ccc(N2C(=O)CCC2=O)cc1)c1nc2cc3c(cc2s1)OCO3,2.8% (inactive),-0.18

SMILES,inhibition [1],inhibition (mutant strain inhibition) [%]
Cc1cc(C)n(-c2nc(SCC(=O)N3CCCC3)c3c4c(sc3n2)CCCC4)n1,62% (active),38.4
Cc1ccc(N(CC(=O)Nc2cccc(N(C)S(C)(=O)=O)c2)S(C)(=O)=O)cc1,0.56% (inactive),-23
CCOC(=O)N1CCN(S(=O)(=O)c2cc(Br)cc3c2N(C(=O)C2CC2)CC3)CC1,-4.28% (inactive),4.16
CN(c1cccc(NC(=O)Nc2ccc(Cl)cc2)c1)S(C)(=O)=O,96.2% (active),-6.73
COc1ccc(NC(=S)Nc2ccc(S(N)(=O)=O)cc2)c(C)c1,13.8% (inactive),6.64
O=C(CCN1C(=O)c2ccccc2C1=O)Nc1ccncc1,2.36% (inactive),-2.76
Cc1cccc(C)c1NC(=O)C1(N(C(=O)c2ccccn2)c2ccc(O)cc2)CCCCC1,0.64% (inactive),-13.5
CCOC(=O)C1(Cc2cccc(OC)c2)CCN(Cc2csc(C(C)=O)c2)CC1,25.6% (inactive),25
CC(=O)N(CCCN(C)C)c1nc2ccc(C)cc2s1,-12.7% (inactive),-0.04
COc1ccc(-c2nn(-c3ccccc3)cc2/C=N/Nc2ccccn2)cc1OC,60.2% (active),31.9
CC1CC(C)CN(CCC(=O)Nc2ccc3c(c2)CCC3)C1 (configuration not stated),2.25% (inactive),2.32
Cc1nnnn1/C(=C\c1ccccc1)C(=O)OCC(=O)N1CC2(C)CC1CC(C)(C)C2 (configuration not stated),60.3% (active),11.4
CN(C)S(=O)(=O)c1cccc(C(=O)Nc2cccnc2)c1,-9.84% (inactive),2.94
CCn1c(=S)[nH]c2sc3c(c2c1=O)CCCCC3,44.5% (inactive),47.1
CC[N+]1(CC)CC2=Cc3ccccc3CC2C1 (configuration not stated),0.67% (inactive),-6.63
COc1ccc(Cn2nnc3c(=O)[nH]c(C4CCN(C(=O)c5ccccc5Cl)CC4)nc32)cc1,94.1% (active),34.6
CC1(C)CCCC2=C1CC1C(=O)N(c3ccccc3)C(=O)C1C2 (configuration not stated),6.4% (inactive),-1.63
CC(C)(CNC(=O)c1cc(=O)[nH]c2ccccc12)N1CCOCC1,-13.2% (inactive),-2.01
c1ccc(-c2cn3c(n2)CCc2ccc4cccnc4c2-3)cc1,67.5% (active),4.75
Cc1ccc2c(c1)C1CN(C)CCC1N2S(=O)(=O)c1ccc(Oc2ccc([N+](=O)[O-])cc2)cc1 (configuration not stated),78.9% (active),62.2
Nc1cc(C(F)(F)F)ccc1N1CCOCC1,-6.55% (inactive),-2.84
CC1CC(=S)Nc2ccccc2N1Cc1ccccc1 (configuration not stated),65.9% (active),26.3

SMILES,inhibition [1],inhibition (mutant strain inhibition) [%]
CCC(C)(C)c1ccc(OCC(=O)N(C)C)c(C(C)(C)CC)c1,79.9% (active),14.1
COc1ccc(Cc2n[nH]c(=S)n2NC(=O)Nc2ccc(C)cc2)cc1,-24.4% (inactive),1.23
CCOC(=O)c1cnc(-c2ccccc2)nc1Oc1ccc(C)cc1,21.7% (inactive),-24.7
CCCCN(CC)CCNC(=O)CCNC(=O)Cn1ccc2ccccc2c1=O,-12.2% (inactive),5.97
Cc1ccc(C2C3=C(Nc4[nH]n(-c5ccccc5)c(=O)c42)c2ccccc2C3=O)cc1 (configuration not stated),-0.51% (inactive),-6.48
CCNC(=S)Nc1cccc(Cl)c1C,12.8% (inactive),23.6
CC1CCN(C(=S)c2cccc(O)c2)CC1,-7.57% (inactive),21.7
CC1(C)C2CCC1(C)C(OC(=O)CCn1ccnc1)C2 (configuration not stated),-4.41% (inactive),-8.76
OC(COc1ccccc1)Cn1cc(Br)cn1 (configuration not stated),5.35% (inactive),-3.45
Cc1ccc(NC(=O)OCc2cncs2)cc1,-3.01% (inactive),3.18
CC(=O)N/N=C(\C)c1ccc(Br)cc1Br,13.2% (inactive),10.1
COc1ccc(-c2ccc(CNCCCN3CCOCC3)o2)cc1Cl,6.85% (inactive),12.6
CCC(=O)Nc1cc(C(F)(F)F)ccc1N1CCCC1,-15.6% (inactive),12.5
O=C(Nc1ccccc1)c1nnsc1S(=O)(=O)c1ccc(Cl)cc1,98.5% (active),97.8
CCC(=O)NC(=S)Nc1ccc(NC(=O)c2ccco2)c(Cl)c1,8.3% (inactive),-0.75
COc1ccc(C2CC(c3cccs3)=NN2c2ccc(F)cc2)cc1OC (configuration not stated),30.3% (inactive),11.7
CN(C)CCCN1C(=O)CSC1c1ccc([N+](=O)[O-])cc1 (configuration not stated),-4.48% (inactive),1.39
Cc1ccc(Nc2c(F)c(F)c(F)c(F)c2C(=O)O)c(C)c1,-0.48% (inactive),-18
Cc1c(C(=O)N2CCOCC2)[nH]c2ccc(OCc3ccccc3)cc12,14.8% (inactive),11.7
Cn1nnnc1SCC(=O)NNC(=O)c1ccc(Br)cc1,-19.9% (inactive),0.05
